Measured values from PubChem BioAssay (NCI).
About 83,000 compounds went through this panel and 20% of them were active in at least one assay; those are over-represented in the sample as a whole.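 Note: values are percent growth. 100 is the growth of untreated cells, values between 100 and 0 indicate rising inhibition; between -100 and 0 indicates cell death.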 The source made the active and inactive calls. Rule for the calls: active = growth percent below 10; inactive = the rest.

How the values were obtained:
Assay in all cases: NCI-60 one-dose screen, 48 h (100 = growth as untreated, 0 = no growth, -100 = all killed)
Conditions in all cases: 10 µM unless noted
DU-145 prostate = test system: DU-145 prostate
K-562 leukemia = test system: K-562 leukemia
MALME-3M melanoma = test system: MALME-3M melanoma
MDA-MB-231 breast = test system: MDA-MB-231 breast
SF-268 CNS = test system: SF-268 CNS
SF-295 CNS = test system: SF-295 CNS
SF-539 CNS = test system: SF-539 CNS
UACC-257 melanoma = test system: UACC-257 melanoma
HCT-15 colon = test system: HCT-15 colon
HT29 colon = test system: HT29 colon
SNB-75 CNS = test system: SNB-75 CNS
SNB-19 CNS = test system: SNB-19 CNS
U251 CNS = test system: U251 CNS
PC-3 prostate = test system: PC-3 prostate
SK-MEL-5 melanoma = test system: SK-MEL-5 melanoma
UACC-62 melanoma = test system: UACC-62 melanoma
LOX IMVI melanoma = test system: LOX IMVI melanoma
SK-MEL-28 melanoma = test system: SK-MEL-28 melanoma

Measured: growth

CN(C)CCNC(=O)c1ccc(-c2nc3ccc4[nH]ncc4c3c3c2COCC3)cc1
inactive: UACC-257 melanoma 22.1% | HCT-15 colon 84.7% | HT29 colon 16.7%
active: DU-145 prostate 4.89% | K-562 leukemia 8.14% | MALME-3M melanoma -24% | MDA-MB-231 breast -5.19% | SF-268 CNS -16.2% | SF-295 CNS 3.44% | SF-539 CNS -53% | SNB-75 CNS -30.1% | SNB-19 CNS 6.94% | U251 CNS 5.37% | PC-3 prostate 0.378% | SK-MEL-5 melanoma 3.57% | UACC-62 melanoma -24.7% | LOX IMVI melanoma -72.4% | SK-MEL-28 melanoma -6.13%

COc1ccc(C(=O)c2c(N)c(C#N)cn2-c2ccccc2OC)cc1
active: SF-295 CNS 8.45% | HT29 colon 6.81% | SK-MEL-5 melanoma 6.34%
inactive: DU-145 prostate 52.4% | K-562 leukemia 13.3% | MALME-3M melanoma 42% | MDA-MB-231 breast 48.6% | SF-268 CNS 44.1% | SF-539 CNS 12.4% | UACC-257 melanoma 66.9% | HCT-15 colon 26% | SNB-75 CNS 29.3% | SNB-19 CNS 29.8% | U251 CNS 34.2% | PC-3 prostate 36.2% | UACC-62 melanoma 23.3% | LOX IMVI melanoma 23.8% | SK-MEL-28 melanoma 59.2%

COc1c(N2CC3CCCNC3C2)c(F)cc2c(=O)c(C(=O)N/N=C/c3ccc(Br)cc3)cn(C3CC3)c12 (configuration not stated)
inactive: DU-145 prostate 85.5% | MALME-3M melanoma 82.8% | MDA-MB-231 breast 56.1% | SF-268 CNS 82.4% | SF-295 CNS 101% | SF-539 CNS 72.7% | UACC-257 melanoma 100% | HT29 colon 13.6% | SNB-75 CNS 103% | SNB-19 CNS 88.3% | U251 CNS 86.9% | PC-3 prostate 65.1% | SK-MEL-5 melanoma 84% | UACC-62 melanoma 43% | SK-MEL-28 melanoma 86.2%
active: K-562 leukemia -18.5% | HCT-15 colon 1.76% | LOX IMVI melanoma -73.5%

O=C(NNc1nc2cc(F)ccc2n2c(CN3CC4CNCC4C3)ccc12)c1cnccn1 (configuration not stated)
active: SF-295 CNS 2.89% | UACC-62 melanoma 1.75% | LOX IMVI melanoma 7.74%
inactive: DU-145 prostate 27.5% | K-562 leukemia 15.6% | MALME-3M melanoma 18.9% | MDA-MB-231 breast 39.5% | SF-268 CNS 22.3% | SF-539 CNS 15.1% | UACC-257 melanoma 13.7% | HCT-15 colon 18.1% | HT29 colon 29.2% | SNB-75 CNS 54.3% | SNB-19 CNS 33.5% | U251 CNS 27.2% | PC-3 prostate 27.2% | SK-MEL-5 melanoma 11.2% | SK-MEL-28 melanoma 31.5%

CCn1c(SCC(=O)Nc2cccc(C(=O)/C=C/c3cc(OC)c(OC)c(OC)c3)c2)nc2ccccc2c1=O
active: HCT-15 colon -13.9% | HT29 colon 1.12% | SNB-75 CNS -4.22% | LOX IMVI melanoma -73.6%
inactive: DU-145 prostate 13.9% | K-562 leukemia 13.4% | MALME-3M melanoma 61.8% | MDA-MB-231 breast 23.4% | SF-268 CNS 37.7% | SF-295 CNS 75% | SF-539 CNS 24% | UACC-257 melanoma 67.7% | SNB-19 CNS 39.9% | U251 CNS 30.1% | PC-3 prostate 46.8% | SK-MEL-5 melanoma 33.9% | UACC-62 melanoma 41.2% | SK-MEL-28 melanoma 77%

O=C(c1ccc(O)cc1)[C@@H]1CN[C@@]2(C(=O)Nc3ccccc32)[C@H]1c1ccc(F)cc1
inactive: DU-145 prostate 111% | K-562 leukemia 88% | MALME-3M melanoma 98.5% | MDA-MB-231 breast 93.6% | SF-268 CNS 97.7% | SF-295 CNS 101% | SF-539 CNS 93.7% | UACC-257 melanoma 114% | HCT-15 colon 94.8% | HT29 colon 110% | SNB-75 CNS 103% | SNB-19 CNS 92.8% | U251 CNS 102% | PC-3 prostate 88.8% | SK-MEL-5 melanoma 101% | UACC-62 melanoma 86% | LOX IMVI melanoma 110% | SK-MEL-28 melanoma 105%

COc1c(N2CC3CCCNC3C2)c(F)cc2c(=O)c(C(=O)N/N=C/c3ccc4c(c3)OCO4)cn(C3CC3)c12 (configuration not stated)
inactive: DU-145 prostate 68.9% | MALME-3M melanoma 90.3% | MDA-MB-231 breast 41.3% | SF-268 CNS 79.4% | SF-295 CNS 44.2% | UACC-257 melanoma 85.3% | SNB-75 CNS 102% | SNB-19 CNS 80.5% | U251 CNS 12.4% | PC-3 prostate 60.1% | SK-MEL-5 melanoma 22.8% | UACC-62 melanoma 90.7% | SK-MEL-28 melanoma 96.5%
active: K-562 leukemia 2.44% | SF-539 CNS -60.4% | HCT-15 colon 3.7% | HT29 colon -19.2% | LOX IMVI melanoma -64.3%

COc1ccc2c(c1)c(CC(=O)[Se]CC#N)c(C)n2C(=O)c1ccc(Cl)cc1
active: DU-145 prostate -37.1% | MALME-3M melanoma 6.79% | MDA-MB-231 breast 9.39% | SF-295 CNS -11.7% | SF-539 CNS 9.61% | UACC-257 melanoma -10% | HCT-15 colon 7.36% | HT29 colon -8.37% | PC-3 prostate 8.19% | SK-MEL-5 melanoma -6.8% | LOX IMVI melanoma -35.8%
inactive: K-562 leukemia 14.5% | SF-268 CNS 35.6% | SNB-75 CNS 73% | SNB-19 CNS 50.3% | U251 CNS 19.7% | UACC-62 melanoma 55.2% | SK-MEL-28 melanoma 37.6%

CCOc1ccc(NC2=C(Cl)C(=O)c3nc(C)ccc3C2=O)cc1
inactive: SF-268 CNS 32.3% | SF-295 CNS 51% | HT29 colon 15.9% | SNB-75 CNS 96.5% | SNB-19 CNS 44.7% | U251 CNS 15.6% | PC-3 prostate 10.4%
active: DU-145 prostate -92.7% | K-562 leukemia -4.17% | MALME-3M melanoma -90.6% | MDA-MB-231 breast -71.7% | SF-539 CNS -58.8% | UACC-257 melanoma -89.2% | HCT-15 colon -83.2% | SK-MEL-5 melanoma -98.6% | UACC-62 melanoma -43.3% | LOX IMVI melanoma -76.4% | SK-MEL-28 melanoma 8.93%
